# “And” between values parts separate entries of the source, which are not always exact repeats. Equal entries are not always repeated. Values without a mark were called inactive. Inconclusive results are not listed. A call without a number means that no potency is given here. The source made the active and inactive calls. Unless noted, the call rests on the fitted dose curve; in most records, active means well fitted curve in the direction sought with a large enough effect in the repeat runs; inconclusive means weak or mixed curves; inactive means no such curve, though single readings can be large; an effect the other way counts as inactive or inconclusive.
# Assays:
# [1] = molecular target: Thyrotropin receptor (Homo sapiens) (UniProt P16473); assay: qHTS assay to identify small molecule antagonists of the thyroid stimulating hormone receptor (TSHR) signaling pathway (AID 1259385; calls by dose curve; further: nearly all actives have a fitted effect of over 20% in size)
# Thyrotropin receptor (Homo sapiens), sequence (P16473 whole entry, looked up): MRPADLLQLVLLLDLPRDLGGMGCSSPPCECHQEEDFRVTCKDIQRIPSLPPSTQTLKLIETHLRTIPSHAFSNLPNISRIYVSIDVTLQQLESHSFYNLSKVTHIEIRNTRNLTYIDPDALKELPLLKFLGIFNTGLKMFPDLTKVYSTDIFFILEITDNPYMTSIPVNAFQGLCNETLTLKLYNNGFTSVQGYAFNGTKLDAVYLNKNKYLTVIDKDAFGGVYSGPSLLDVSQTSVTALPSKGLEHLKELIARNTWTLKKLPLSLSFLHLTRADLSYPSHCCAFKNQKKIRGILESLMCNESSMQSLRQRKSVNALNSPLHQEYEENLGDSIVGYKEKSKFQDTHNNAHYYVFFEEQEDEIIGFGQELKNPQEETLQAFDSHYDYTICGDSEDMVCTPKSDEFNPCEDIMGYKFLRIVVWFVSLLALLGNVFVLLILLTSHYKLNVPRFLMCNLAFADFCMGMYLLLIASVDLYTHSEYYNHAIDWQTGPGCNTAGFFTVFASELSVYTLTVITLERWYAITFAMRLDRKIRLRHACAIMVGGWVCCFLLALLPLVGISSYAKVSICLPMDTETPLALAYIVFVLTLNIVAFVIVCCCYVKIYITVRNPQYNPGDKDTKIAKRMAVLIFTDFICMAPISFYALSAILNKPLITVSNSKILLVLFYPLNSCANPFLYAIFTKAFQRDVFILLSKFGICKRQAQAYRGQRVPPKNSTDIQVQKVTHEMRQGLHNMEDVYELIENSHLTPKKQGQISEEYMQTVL
# Procedure, shortened: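 TSHR-HEK293 cells (800/well) plated 18 h, then compounds with Ro20-1724 and TSH at 1.5 ng/mL final, 30 min at room temperature. cAMP quantified by HTRF (cAMP-d2/anti-cAMP-cryptate, 1 h); 15 concentrations in triplicate.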
# [2] = qHTS assay to identify small molecule agonists of the estrogen receptor alpha (ER-alpha) signaling pathway in the presence of an antagonist - cell viability counter screen (AID 1259386);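 further: cells exposed to compounds for 22 h at 37 °C before the viability read; nearly all actives have a fitted effect of over 30% in size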; further: potency means the concentration at half of the fitted maximal effect
# Procedure, shortened: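 Using estrogen-depleted VM7Luc4E2 cells, the 15-concentration compound series was applied together with 10.0nM ICI-182,780 and incubated 22hr at 37C/5% CO2. Cell viability was then scored by CellTiter-Fluor.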
# [3] = molecular target: Progesterone receptor (Homo sapiens) (UniProt P06401); assay: qHTS assay to identify small molecule agonists of the progesterone receptor (PR) signaling pathway (AID 1346784; calls by dose curve; further: nearly all actives have a fitted effect of over 30% in size)
# Progesterone receptor (Homo sapiens), sequence (P06401 whole entry, looked up): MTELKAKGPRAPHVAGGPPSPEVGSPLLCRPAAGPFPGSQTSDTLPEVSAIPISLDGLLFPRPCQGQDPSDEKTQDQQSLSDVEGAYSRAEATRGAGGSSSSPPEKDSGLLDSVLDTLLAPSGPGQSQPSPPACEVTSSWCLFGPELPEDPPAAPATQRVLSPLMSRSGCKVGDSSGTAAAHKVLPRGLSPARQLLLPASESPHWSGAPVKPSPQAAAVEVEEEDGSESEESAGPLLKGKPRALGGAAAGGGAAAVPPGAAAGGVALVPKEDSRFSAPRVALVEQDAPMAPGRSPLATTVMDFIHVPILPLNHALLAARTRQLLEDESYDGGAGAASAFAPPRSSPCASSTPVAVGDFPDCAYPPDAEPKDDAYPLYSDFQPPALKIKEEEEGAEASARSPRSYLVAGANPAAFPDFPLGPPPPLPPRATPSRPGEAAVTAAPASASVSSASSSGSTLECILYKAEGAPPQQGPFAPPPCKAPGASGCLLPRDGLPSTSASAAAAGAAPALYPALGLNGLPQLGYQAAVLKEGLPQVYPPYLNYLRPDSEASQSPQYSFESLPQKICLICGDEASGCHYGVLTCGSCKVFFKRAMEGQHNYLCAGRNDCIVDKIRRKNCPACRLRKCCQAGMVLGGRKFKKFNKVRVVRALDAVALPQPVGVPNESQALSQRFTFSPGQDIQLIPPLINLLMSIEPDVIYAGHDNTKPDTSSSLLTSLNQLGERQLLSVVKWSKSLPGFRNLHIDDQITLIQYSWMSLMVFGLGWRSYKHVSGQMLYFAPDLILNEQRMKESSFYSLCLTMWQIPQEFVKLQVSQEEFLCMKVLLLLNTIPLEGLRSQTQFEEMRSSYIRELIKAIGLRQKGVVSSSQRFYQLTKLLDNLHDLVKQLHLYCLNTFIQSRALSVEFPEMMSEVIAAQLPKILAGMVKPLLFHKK
# Procedure, shortened: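 Fluorescence from LiveBLAzer B/G FRET substrate cleavage (2 hr, RT) reported PR activation in PR-UAS-bla HEK 293T cells treated 16 hr at 37C/5% CO2 with compounds; medium contained 2% charcoal-stripped FBS.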
# [4] = molecular target: Progesterone receptor (Homo sapiens) (UniProt P06401); assay: qHTS assay to identify small molecule antagonists of the progesterone receptor (PR) signaling pathway (AID 1346795; active means well fitted inhibition curve with a large enough effect in the signal ratio in the repeat runs, not every such curve was filed as active; the % refers to the signal ratio)
# Procedure, shortened: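 Fluorescence intensity measured 2 hr after adding beta-lactamase FRET substrate to PR-UAS-bla HEK293T cells that had been co-treated 16 hr with compound and 1 nM R5020 (final concentration) in 2% charcoal-stripped FBS.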
# [5] = qHTS assay to identify small molecule antagonists of the progesterone receptor (PR) signaling pathway - cell viability counter screen (AID 1346798); further: series mostly up to about 92 µM; nearly all actives have a fitted effect of over 50% in size
# Procedure, shortened: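 CellTiter-Glo luminescence; PR-UAS-bla HEK293T, 3,000 cells/well; compound + R5020, 16 hr, 37C/5% CO2; 30 min RT before read.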
# [6] = qHTS assay to identify small molecule agonists of the progesterone receptor (PR) signaling pathway - cell viability counter screen (AID 1346799; calls by dose curve; further: nearly all actives have a fitted effect of over 45% in size)
# Procedure, shortened: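 In parallel with the beta-lactamase readout, cytotoxicity toward PR-UAS-bla HEK293T cells was measured by CellTiter-Glo luminescence following 16 hr compound incubation in 2% charcoal-stripped FBS medium.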
# [7] = qHTS assay to identify small molecule antagonists of the TGF-beta/Smad signaling pathway - cell viability counter screen (AID 1346824); further: nearly all actives have a fitted effect of over 50% in size
# Procedure, shortened: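 SBE-bla HEK 293T cells, incubated overnight, then compound plus 0.25 ng/mL TGF-beta1 (stock added) for 5 hr at 37 C. Viability was read in the same wells by CellTiter-Glo luminescence after 30 min at room temperature.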
# [8] = qHTS assay to identify small molecule agonists of the TGF-beta/Smad signaling pathway - cell viability counter screen (AID 1346829); further: top concentration of the series differs between compounds; nearly all actives have a fitted effect of over 45% in size
# Procedure, shortened: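 In parallel with the Smad reporter read, viability of HEK 293T cells stably carrying SBE-bla is quantified by ATP luminescence following 5 hr compound treatment.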
# [9] = qHTS assay to identify small molecule agonists of the TGF-beta/Smad signaling pathway (AID 1346859; active means well fitted activation curve with a large enough effect in the signal ratio in the repeat runs, not every such curve was filed as active; the % refers to the signal ratio; further: series mostly up to about 77 µM)
# Procedure, shortened: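 After overnight seeding, SBE-bla HEK 293T cells are dosed with compounds in DMSO and kept 5 hr at 37 C, 5% CO2. LiveBLAzer-type FRET substrate is then applied for 2 hr at room temperature.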
# [10] = molecular target: Thyrotropin-releasing hormone receptor (Homo sapiens) (UniProt P34981); assay: qHTS assay to identify small molecule antagonists of the thyrotropin-releasing hormone receptor (TRHR) signaling pathway (AID 1346877; active means well fitted inhibition curve with a large enough effect in the repeat runs, not every such curve was filed as active; further: series mostly up to about 51 µM)
# Thyrotropin-releasing hormone receptor (Homo sapiens), sequence (P34981 whole entry, looked up): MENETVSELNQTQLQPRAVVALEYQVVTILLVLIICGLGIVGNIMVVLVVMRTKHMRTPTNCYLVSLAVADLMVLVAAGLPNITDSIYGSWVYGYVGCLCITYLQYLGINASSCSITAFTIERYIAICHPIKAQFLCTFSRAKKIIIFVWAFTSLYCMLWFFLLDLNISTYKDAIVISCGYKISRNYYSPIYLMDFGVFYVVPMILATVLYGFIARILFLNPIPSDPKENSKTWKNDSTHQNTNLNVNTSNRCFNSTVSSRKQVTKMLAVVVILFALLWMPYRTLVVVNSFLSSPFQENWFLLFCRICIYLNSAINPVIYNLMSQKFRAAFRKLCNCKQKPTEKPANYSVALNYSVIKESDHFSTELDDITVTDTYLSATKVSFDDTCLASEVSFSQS
# Procedure, shortened: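 Calcium signal in dye-loaded TRHR/HEK293 cells; compounds added 5 min before TRH (1 nM final); fluorescence monitored 3 min at 1 s steps.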
# [11] = Human pregnane X receptor (PXR) small molecule agonists, qHTS cell viability counter screen (AID 1346977); further: nearly all actives have a fitted effect of over 50% in size; further: potency means the concentration at half of the fitted maximal effect
# Procedure, shortened: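 Viability counter screen: CellTiter-Fluor signal in PXR-Luc HepG2 cells, 24hr compound exposure, 37C, 5% CO2.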
# [12] = Caspase-3/7 induction in HepG2 cells by small molecules, qHTS assay (AID 1346978); further: nearly all actives have a fitted effect of over 15% in size
# Procedure, shortened: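 Wild-type HepG2 cells, 2,000/well, settled 5 hr at 37 C and 5% CO2, then compound-treated for 17 hr; caspase-3/7 activity read by luminescent Caspase-Glo 3/7 after 30 min at room temperature.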
# [13] = Caspase-3/7 induction in CHO-K1 cells by small molecules, qHTS cell viability counter screen (AID 1346979); further: nearly all actives have a fitted effect of over 35% in size; further: potency means the concentration at half of the fitted maximal effect
# Procedure, shortened: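 Viability readout by fluorescence (CellTiter-Fluor) on wild-type CHO-K1 cells exposed for 16hr at 37C and 5% CO2 to compounds delivered in DMSO; reagent incubated 1hr before reading.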
# [14] = Caspase-3/7 induction in CHO-K1 cells by small molecules, qHTS assay (AID 1346980); further: nearly all actives have a fitted effect of over 15% in size
# Procedure, shortened: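 Wild-type CHO-K1 cells exposed to compounds for 17hr at 37 C, 5% CO2. Caspase-3/7 activity then measured by Caspase-Glo 3/7 luminescence after 30min at room temperature.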
# [15] = Caspase-3/7 induction in HepG2 cells by small molecules, qHTS cell viability counter screen (AID 1346981); further: nearly all actives have a fitted effect of over 30% in size; further: potency means the concentration at half of the fitted maximal effect
# Procedure, shortened: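 After a 5-hr attachment period at 37 C and 5% CO2, wild-type HepG2 cells received compounds in DMSO. Sixteen hours later CellTiter-Fluor was dispensed and the fluorescent signal quantified after a further hour.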
# [16] = molecular target: Nuclear receptor subfamily 1 group I member 2 (Homo sapiens) (UniProt O75469); assay: Human pregnane X receptor (PXR) small molecule agonists, qHTS assay (AID 1346982); further: nearly all actives have a fitted effect of over 35% in size
# Nuclear receptor subfamily 1 group I member 2 (Homo sapiens), sequence (O75469 whole entry, looked up): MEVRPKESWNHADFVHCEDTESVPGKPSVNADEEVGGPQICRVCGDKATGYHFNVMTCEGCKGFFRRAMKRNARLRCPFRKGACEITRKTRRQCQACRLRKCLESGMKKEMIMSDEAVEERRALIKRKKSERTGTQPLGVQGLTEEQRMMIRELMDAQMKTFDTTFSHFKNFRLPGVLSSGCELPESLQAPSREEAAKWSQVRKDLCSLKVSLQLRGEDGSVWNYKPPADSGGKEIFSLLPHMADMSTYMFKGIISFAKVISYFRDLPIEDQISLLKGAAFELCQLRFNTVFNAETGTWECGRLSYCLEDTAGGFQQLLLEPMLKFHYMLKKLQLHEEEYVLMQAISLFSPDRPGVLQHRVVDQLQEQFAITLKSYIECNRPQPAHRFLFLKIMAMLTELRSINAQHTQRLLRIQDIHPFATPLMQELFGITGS
# Procedure, shortened: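 Tox21 qHTS; PXR-Luc HepG2; compounds pinned from DMSO; 24 hr, 37 C; ONE-Glo luciferase detection, 30 min room temperature.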
# [17] = molecular target: Nuclear receptor subfamily 1 group I member 2 (Rattus norvegicus) (UniProt Q9R1A7); assay: Rat pregnane X receptor (rPXR) activation by small molecules, qHTS assay (AID 1346983); settings: rPXR luciferase reporter cells, One-Glo luminescence, 24 h; max activation: stronger effect = higher value; further: nearly all actives have a fitted effect of over 20% in size
# Nuclear receptor subfamily 1 group I member 2 (Rattus norvegicus), sequence (Q9R1A7 whole entry, looked up): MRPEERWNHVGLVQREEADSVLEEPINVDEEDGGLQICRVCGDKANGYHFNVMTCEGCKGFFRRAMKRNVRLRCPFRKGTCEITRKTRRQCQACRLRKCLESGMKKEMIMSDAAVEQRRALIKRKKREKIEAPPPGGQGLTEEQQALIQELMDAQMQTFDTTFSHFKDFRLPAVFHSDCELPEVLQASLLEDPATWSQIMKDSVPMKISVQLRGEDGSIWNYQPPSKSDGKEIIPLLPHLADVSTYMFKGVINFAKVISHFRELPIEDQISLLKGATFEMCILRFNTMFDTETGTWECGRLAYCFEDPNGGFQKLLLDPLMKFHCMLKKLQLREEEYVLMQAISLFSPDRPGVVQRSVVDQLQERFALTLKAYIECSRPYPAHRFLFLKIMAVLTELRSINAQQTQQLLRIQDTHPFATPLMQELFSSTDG
# Procedure, shortened: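 Cell-based rPXR activation assay: rPXR cells, 2,000 per well, rested 5hr at 37 C, then exposed to compounds in DMSO for 24 hr at 37 C. Luciferase activity read by One-Glo luminescence after 30 min at room temperature.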
# [18] = molecular target: Nuclear receptor subfamily 1 group I member 2 (Homo sapiens) (UniProt O75469); assay: CYP3A4 induction through human pregnane X receptor (PXR) by small molecules, qHTS assay (AID 1346984); further: nearly all actives have a fitted effect of over 40% in size
# Procedure, shortened: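 Cells (DPX-2; HepG2 with PXR element plus CYP3A4-promoter luciferase) settled 5hr, then were treated 24hr at 37C. A 3hr, 3uM-final Luciferin-IPA step preceded luminescence measurement with One-Glo.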
# [19] = molecular target: Nuclear receptor subfamily 1 group I member 2 (Homo sapiens) (UniProt O75469); assay: Human pregnane X receptor (PXR) activation by small molecules, qHTS assay (AID 1346985); further: nearly all actives have a fitted effect of over 40% in size
# Procedure, shortened: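 DPX-2 cells (HepG2 co-transfected with a PXR response element and a CYP3A4-promoter luciferase construct) were seeded at 2,000 per well, rested 5 hr at 37C, then exposed to DMSO-dissolved compounds for 24 hr. Activation was read as luciferase luminescence.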
# [20] = molecular target: Thyrotropin-releasing hormone receptor (Homo sapiens) (UniProt P34981); assay: qHTS assay to identify small molecule agonists of the thyrotropin-releasing hormone receptor (TRHR) signaling pathway (AID 1346891; calls by dose curve;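 further: HEK293 cells expressing TRHR with calcium dye readout; series mostly up to about 58 µM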)
# Procedure, shortened: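 Compounds were tested as agonists at 15 concentrations, in triplicate, on TRHR-Hek293 cells; calcium-sensitive dye fluorescence was recorded for 3 min following addition.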
SMILES,Potency [1],Potency [2],Potency [3],Potency [4],Potency [5],Potency [6],outcome [7],Potency [8],Potency [9],outcome [10],Potency [11],Potency [12],Potency [13],outcome [14],Potency [15],Potency [16],max activation [17],Potency [18],Potency [19],outcome [20]
O=C(Nc1ccc(C(=O)O)c(O)c1)c1ccccc1,inactive,inactive,inactive,inactive,inactive,inactive,inactive,inactive,inactive,inactive,inactive,inactive,inactive,inactive,inactive,inactive,-2.23%,inactive,inactive,
O=C(O)CCS,inactive,inactive,inactive,inactive,inactive,inactive,inactive,inactive,inactive,inactive,inactive,inactive,inactive,inactive,inactive,inactive,,,,inactive
NC(=O)CCCCC(N)=O,inactive,inactive,inactive,inactive,inactive,inactive,inactive,inactive,inactive,inactive,inactive,inactive,inactive,inactive,,inactive,,,,inactive
Cc1ccc(N(CC2=NCCN2)c2cccc(O)c2)cc1,inactive,inactive,inactive,inactive,inactive,inactive,inactive,inactive,inactive,,inactive,inactive,inactive,inactive,inactive,inactive,,,,
Nc1ccc(N=Nc2ccc(N)cc2)cc1,inactive,24.3 µM (active),inactive,inactive,inactive,inactive,inactive,inactive,inactive,inactive,21.7 µM (active),inactive,24.3 µM (active),inactive,27.3 µM (active),inactive,,,,inactive
O=NN(CCCl)C(=O)NCCCl,inactive,inactive,inactive,inactive,inactive,inactive,inactive,inactive,inactive,inactive,inactive,inactive,inactive,inactive,inactive,,,,,inactive
CC/C=C\C/C=C\C/C=C\CCCCCCCC(=O)OCC,inactive,inactive,inactive,inactive,inactive,inactive,inactive,inactive,inactive,inactive,inactive,inactive,,,inactive,,,,,inactive
CCSC(=O)N(CC)CC,inactive,inactive,inactive,inactive,inactive,inactive,inactive,inactive,inactive,inactive,inactive,inactive,inactive,inactive,inactive,inactive,,,,inactive
CCCCCCCCCCCCCCCC(=O)OCC,inactive,inactive,inactive,inactive,inactive,inactive,inactive,inactive,inactive,inactive,inactive,inactive,inactive,inactive,inactive,inactive,,,,
CC(C)(O)c1coc(S(=O)(=O)NC(=O)Nc2c3c(cc4c2CCC4)CCC3)c1,inactive,inactive,inactive,inactive,inactive,inactive,inactive,inactive,inactive,inactive,inactive,inactive,inactive,inactive,inactive,inactive,,,,inactive
Cc1ccc(NC(=O)N(C)C)cc1NC(=O)N(C)C,inactive,inactive,inactive,inactive,inactive,inactive,inactive,inactive,inactive,inactive,inactive,inactive,inactive,inactive,inactive,,,,,inactive
O=CNNC=O,inactive,inactive,inactive,inactive,inactive,inactive,inactive,inactive,inactive,inactive,inactive,inactive,inactive,inactive,inactive,inactive,,,,inactive
CC[C@H]1OC(=O)[C@H](C)[C@@H](O[C@H]2C[C@@](C)(OC)[C@@H](O)[C@H](C)O2)[C@H](C)[C@@H](O[C@@H]2O[C@H](C)C[C@H](N(C)C)[C@H]2O)[C@](C)(O)C[C@@H](C)C(=O)[C@H](C)[C@@H](O)[C@]1(C)O,inactive,inactive,inactive,inactive,inactive,inactive,inactive,inactive,inactive,,inactive,inactive,inactive,inactive,inactive,inactive,-0.703% and -0.253%,inactive,inactive,
O=S(=O)(Cl)c1c(Cl)cccc1Cl,inactive,inactive,inactive,inactive,inactive,inactive,inactive,inactive,inactive,inactive,inactive,inactive,,inactive,inactive,inactive,,,,inactive
CSSc1ccoc1C,inactive,inactive,inactive,inactive,inactive,inactive,inactive,inactive,inactive,inactive,inactive,inactive,inactive,inactive,inactive,,,,,

# Source: PubChem BioAssay (Tox21)
